# ± gives the standard deviation of the averaged measurements.
# Columns and labels:
# Test in all cases: area under confluence curve of osimertinib + compound combination regimen (DTP regrowth); compare to osimertinib-only DTP control AUC of the same experiment (AUC (confluence x time, arbitrary))
# PC9 = tested on: PC9
# Procedure, shortened: (§1)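 The area under the IncuCyte confluence–time curve, calculated in Prism and taken as the median of triplicates where available, is the value reported. It was measured in EGFR-mutant NSCLC lines that received the EGFR inhibitor either alone, followed by a test compound, or together with a fixed-dose test compound until the persister stage (10–21 days) and then drug-free medium. Medium was refreshed every 3–4 days until the inhibitor-only wells were confluent again.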
# H1975 = tested on: H1975
# Procedure, shortened: as §1
# HCC2279 = conditions: DMSO control AUC in same experiment: 29252
# Procedure, shortened: as §1
# HCC2935 = conditions: DMSO control AUC in same experiment: 13875
# Procedure, shortened: as §1
# HCC4006 = conditions: DMSO control AUC in same experiment: 16638
# Procedure, shortened: as §1
# HCC827 = tested on: HCC827
# Procedure, shortened: as §1
# II-18 = tested on: II-18
# Procedure, shortened: as §1
smiles,measurement,setting,value
COC[C@H]1Cn2cc(-c3nc(Nc4ccnn4C)ncc3C)nc2C(=O)N1Cc1ccc(F)c(F)c1 + C=CC(=O)Nc1cc(Nc2nccc(-c3cn(C)c4ccccc34)n2)c(OC)cc1N(C)CCN(C)C [osimertinib],area under confluence curve,"PC9; test compound dose 100 nM, dosing schedule: sequential, osimertinib-only DTP control AUC in same experiment: 11414, DMSO control AUC in same experiment: 31219",6430
same,area under confluence curve,"PC9; test compound dose 100 nM, dosing schedule: sequential, osimertinib-only DTP control AUC in same experiment: 14554, DMSO control AUC in same experiment: 49189",2470
same,area under confluence curve,"PC9; test compound dose 100 nM, dosing schedule: upfront, osimertinib-only DTP control AUC in same experiment: 18848, DMSO control AUC in same experiment: 31219",2020
same,area under confluence curve,"PC9; test compound dose 100 nM, dosing schedule: upfront, osimertinib-only DTP control AUC in same experiment: 24473, DMSO control AUC in same experiment: 49189",2580
O=C(N[C@@H](C1CC1)C(F)(F)F)c1cc(-c2cnn3cc(-c4ccc(F)cc4)cnc23)cs1 + C=CC(=O)Nc1cc(Nc2nccc(-c3cn(C)c4ccccc34)n2)c(OC)cc1N(C)CCN(C)C [osimertinib],area under confluence curve,"PC9; test compound dose 1000 nM, dosing schedule: sequential, osimertinib-only DTP control AUC in same experiment: 10206, DMSO control AUC in same experiment: 18733",9160
same,area under confluence curve,"PC9; test compound dose 1000 nM, dosing schedule: upfront, osimertinib-only DTP control AUC in same experiment: 17072, DMSO control AUC in same experiment: 18733",16800
CCN(c1cc(-c2ccc(CN3CCOCC3)cc2)cc(C(=O)NCc2c(C)cc(C)[nH]c2=O)c1C)C1CCOCC1 [Tazemetostat] + C=CC(=O)Nc1cc(Nc2nccc(-c3cn(C)c4ccccc34)n2)c(OC)cc1N(C)CCN(C)C [osimertinib],area under confluence curve,"PC9; test compound dose 1000 nM, dosing schedule: sequential, osimertinib-only DTP control AUC in same experiment: 14030, DMSO control AUC in same experiment: 30326",11100
same,area under confluence curve,"PC9; test compound dose 1000 nM, dosing schedule: upfront, osimertinib-only DTP control AUC in same experiment: 20885, DMSO control AUC in same experiment: 30326",16200
Cc1cc2cc(C(=O)c3cnn(-c4cnc(Oc5c(F)cccc5F)cc4C)c3N)[nH]c2cc1NS(C)(=O)=O + C=CC(=O)Nc1cc(Nc2nccc(-c3cn(C)c4ccccc34)n2)c(OC)cc1N(C)CCN(C)C [osimertinib],area under confluence curve,"PC9; test compound dose 1000 nM, dosing schedule: sequential, osimertinib-only DTP control AUC in same experiment: 10968, DMSO control AUC in same experiment: 21594",7640
same,area under confluence curve,"PC9; test compound dose 1000 nM, dosing schedule: upfront, osimertinib-only DTP control AUC in same experiment: 17834, DMSO control AUC in same experiment: 21594",9050
Cc1nc(Nc2ncc(C(=O)Nc3c(C)cccc3Cl)s2)cc(N2CCN(CCO)CC2)n1 [Dasatinib] + C=CC(=O)Nc1cc(Nc2nccc(-c3cn(C)c4ccccc34)n2)c(OC)cc1N(C)CCN(C)C [osimertinib],area under confluence curve,"H1975; test compound dose 100 nM, dosing schedule: upfront, osimertinib-only DTP control AUC in same experiment: 18969, DMSO control AUC in same experiment: 14522",1440
same,area under confluence curve,"HCC2279; test compound dose 100 nM, dosing schedule: upfront, osimertinib-only DTP control AUC in same experiment: 43517",15300
same,area under confluence curve,"HCC2935; test compound dose 100 nM, dosing schedule: upfront, osimertinib-only DTP control AUC in same experiment: 10360",3810
same,area under confluence curve,"HCC4006; test compound dose 100 nM, dosing schedule: upfront, osimertinib-only DTP control AUC in same experiment: 21234",4610
same,area under confluence curve,"HCC827; test compound dose 100 nM, dosing schedule: upfront, osimertinib-only DTP control AUC in same experiment: 39553, DMSO control AUC in same experiment: 30859",3890
same,area under confluence curve,"II-18; test compound dose 30 nM, dosing schedule: upfront, osimertinib-only DTP control AUC in same experiment: 13359, DMSO control AUC in same experiment: 11408",2420
same,area under confluence curve,"PC9; test compound dose 30 nM, dosing schedule: sequential, osimertinib-only DTP control AUC in same experiment: 10175, DMSO control AUC in same experiment: 27958",2120
same,area under confluence curve,"PC9; test compound dose 30 nM, dosing schedule: sequential, osimertinib-only DTP control AUC in same experiment: 12589, DMSO control AUC in same experiment: 28243",1440
same,area under confluence curve,"PC9; test compound dose 30 nM, dosing schedule: upfront, osimertinib-only DTP control AUC in same experiment: 16088, DMSO control AUC in same experiment: 28243",1770
same,area under confluence curve,"PC9; test compound dose 30 nM, dosing schedule: upfront, osimertinib-only DTP control AUC in same experiment: 16134, DMSO control AUC in same experiment: 27958",2420
CCc1cc2c(cc1N1CCC(N3CCOCC3)CC1)C(C)(C)c1[nH]c3cc(C#N)ccc3c1C2=O [Alectinib] + C=CC(=O)Nc1cc(Nc2nccc(-c3cn(C)c4ccccc34)n2)c(OC)cc1N(C)CCN(C)C [osimertinib],area under confluence curve,"PC9; test compound dose 1000 nM, dosing schedule: sequential, osimertinib-only DTP control AUC in same experiment: 15001, DMSO control AUC in same experiment: 22064",12500
same,area under confluence curve,"PC9; test compound dose 1000 nM, dosing schedule: upfront, osimertinib-only DTP control AUC in same experiment: 24924, DMSO control AUC in same experiment: 22064",10800
C/C=C/Cn1cc(-c2cc(OC)c(C(=O)N3CCOCC3)cc2OC)c2cc(C)[nH]c2c1=O + C=CC(=O)Nc1cc(Nc2nccc(-c3cn(C)c4ccccc34)n2)c(OC)cc1N(C)CCN(C)C [osimertinib],area under confluence curve,"PC9; test compound dose 100 nM, dosing schedule: sequential, osimertinib-only DTP control AUC in same experiment: 12891, DMSO control AUC in same experiment: 44384",7150
same,area under confluence curve,"PC9; test compound dose 100 nM, dosing schedule: upfront, osimertinib-only DTP control AUC in same experiment: 16570, DMSO control AUC in same experiment: 44384",7750
C[C@@H](Nc1cc(F)cc(F)c1)c1cc(C(=O)N(C)C)cc2c(=O)cc(N3CCOCC3)oc12 + C=CC(=O)Nc1cc(Nc2nccc(-c3cn(C)c4ccccc34)n2)c(OC)cc1N(C)CCN(C)C [osimertinib],area under confluence curve,"H1975; test compound dose 1000 nM, dosing schedule: sequential, osimertinib-only DTP control AUC in same experiment: 15943, DMSO control AUC in same experiment: 20657",8220
same,area under confluence curve,"H1975; test compound dose 1000 nM, dosing schedule: upfront, osimertinib-only DTP control AUC in same experiment: 27804, DMSO control AUC in same experiment: 20657",13700
same,area under confluence curve,"HCC2279; test compound dose 1000 nM, dosing schedule: sequential, osimertinib-only DTP control AUC in same experiment: 21824",8080
same,area under confluence curve,"HCC2279; test compound dose 1000 nM, dosing schedule: upfront, osimertinib-only DTP control AUC in same experiment: 43517",21600
same,area under confluence curve,"HCC2935; test compound dose 1000 nM, dosing schedule: sequential, osimertinib-only DTP control AUC in same experiment: 6271",5860
same,area under confluence curve,"HCC2935; test compound dose 1000 nM, dosing schedule: upfront, osimertinib-only DTP control AUC in same experiment: 10360",5800
same,area under confluence curve,"HCC4006; test compound dose 1000 nM, dosing schedule: sequential, osimertinib-only DTP control AUC in same experiment: 19238",10300
same,area under confluence curve,"HCC4006; test compound dose 1000 nM, dosing schedule: upfront, osimertinib-only DTP control AUC in same experiment: 21234",5440
same,area under confluence curve,"HCC827; test compound dose 1000 nM, dosing schedule: sequential, osimertinib-only DTP control AUC in same experiment: 8266, DMSO control AUC in same experiment: 27404",3540
same,area under confluence curve,"HCC827; test compound dose 1000 nM, dosing schedule: upfront, osimertinib-only DTP control AUC in same experiment: 13929, DMSO control AUC in same experiment: 27404",3910
same,area under confluence curve,"II-18; test compound dose 1000 nM, dosing schedule: sequential, osimertinib-only DTP control AUC in same experiment: 21014, DMSO control AUC in same experiment: 18482",12100
same,area under confluence curve,"II-18; test compound dose 1000 nM, dosing schedule: upfront, osimertinib-only DTP control AUC in same experiment: 27084, DMSO control AUC in same experiment: 18482",10200
same,area under confluence curve,"PC9; test compound dose 1000 nM, dosing schedule: sequential, osimertinib-only DTP control AUC in same experiment: 1963, DMSO control AUC in same experiment: 30580",1970 ± 150
same,area under confluence curve,"PC9; test compound dose 1000 nM, dosing schedule: sequential, osimertinib-only DTP control AUC in same experiment: 10725, DMSO control AUC in same experiment: 30578",4550
same,area under confluence curve,"PC9; test compound dose 1000 nM, dosing schedule: sequential, osimertinib-only DTP control AUC in same experiment: 12535, DMSO control AUC in same experiment: 43316",4790
same,area under confluence curve,"PC9; test compound dose 1000 nM, dosing schedule: sequential, osimertinib-only DTP control AUC in same experiment: 15163, DMSO control AUC in same experiment: 28684",5770
same,area under confluence curve,"PC9; test compound dose 1000 nM, dosing schedule: upfront, osimertinib-only DTP control AUC in same experiment: 8618, DMSO control AUC in same experiment: 30580",4780 ± 250
same,area under confluence curve,"PC9; test compound dose 1000 nM, dosing schedule: upfront, osimertinib-only DTP control AUC in same experiment: 10245, DMSO control AUC in same experiment: 30578",8450
same,area under confluence curve,"PC9; test compound dose 1000 nM, dosing schedule: upfront, osimertinib-only DTP control AUC in same experiment: 15354, DMSO control AUC in same experiment: 43316",8140
same,area under confluence curve,"PC9; test compound dose 1000 nM, dosing schedule: upfront, osimertinib-only DTP control AUC in same experiment: 21337, DMSO control AUC in same experiment: 28684",7910
NC(=O)Nc1cc(-c2cccc(F)c2)sc1C(=O)N[C@H]1CCCNC1 + C=CC(=O)Nc1cc(Nc2nccc(-c3cn(C)c4ccccc34)n2)c(OC)cc1N(C)CCN(C)C [osimertinib],area under confluence curve,"PC9; test compound dose 5 nM, dosing schedule: sequential, osimertinib-only DTP control AUC in same experiment: 7760, DMSO control AUC in same experiment: 29563",4940
same,area under confluence curve,"PC9; test compound dose 5 nM, dosing schedule: upfront, osimertinib-only DTP control AUC in same experiment: 11798, DMSO control AUC in same experiment: 29563",9410

# Reference: the supplement of paper PMC9794691
